Measured values taken from PubChem BioAssay AID1159580 (chemical genetic matrix, 2015).
Several values for one entry are separate records, joined by “and”; a condition that tells them apart may be missing. Equal values may be shown once. Hit rate of the full screen: of about 5,500 compounds, about 2,000 (36%) were called active. Another 18% or so got no clear call; they are omitted. Cut-off read from the data, not from the text of the source: active = normalized growth mostly below about 0.91 (no sharp cut-off); inconclusive = no clear call, values can overlap the other calls; inactive = mostly above about 0.92. This is one part of the list.

Assay: chemical genetic growth profiling, strain panel (AID 1159580);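 note: tested at 20 µM; growth read once vehicle control cultures reached saturation at 30 °C; 1 = growth at the plate median or of vehicle wells; lower values mean less growth of the strain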
Settings: S. cerevisiae deletion strains, growth OD

Measured: normalized growth

CCCCCc1c2c(cc(O)c1C(=O)O)OC(=O)c1c(cc(OC)cc1C(=O)CCCC)O2
inactive: locus YAL021C, strain ccr4, stronger effect = lower value 0.954 | locus YAL026C, strain drs2, stronger effect = lower value 1.01 | locus YAL030W, strain snc1, stronger effect = lower value 0.993 | locus YBL061C, strain skt5, stronger effect = lower value 0.999 | locus YBR009C, strain hhf1, stronger effect = lower value 1.01 | locus YBR021W, strain FUR4, stronger effect = lower value 1.02 | locus YBR023C, strain chs3, stronger effect = lower value 1 | locus YBR171W, strain sec66, stronger effect = lower value 1 | locus YBR229C, strain ROT2, stronger effect = lower value 0.935 | locus YBR231C, strain swc5, stronger effect = lower value 0.988 | locus YBR279W, strain paf1, stronger effect = lower value 1.01 | locus YCL011C, strain gbp2, stronger effect = lower value 0.997 | locus YCL016C, strain dcc1, stronger effect = lower value 0.994 | locus YCL029C, strain bik1, stronger effect = lower value 0.989 | locus YCL069W, strain vba3, stronger effect = lower value 1.03 | locus YCR088W, strain abp1, stronger effect = lower value 1 | locus YDL005C, strain med2, stronger effect = lower value 0.977 | locus YDL035C, strain GPR1, stronger effect = lower value 0.945 | locus YDL040C, strain nat1, stronger effect = lower value 0.994 | locus YDL074C, strain BRE1, stronger effect = lower value 0.982 | locus YDL101C, strain DUN1, stronger effect = lower value 0.998 | locus YDL185W, strain tfp1, stronger effect = lower value 0.968 | locus YDL192W, strain arf1, stronger effect = lower value 0.968 | locus YDR001C, strain nth1, stronger effect = lower value 1 | locus YDR069C, strain doa4, stronger effect = lower value 0.985 | locus YDR101C, strain arx1, stronger effect = lower value 0.961 | locus YDR137W, strain rgp1, stronger effect = lower value 0.941 | locus YDR150W, strain NUM1, stronger effect = lower value 0.99 | locus YDR159W, strain sac3, stronger effect = lower value 0.994 | locus YDR162C, strain NBP2, stronger effect = lower value 0.955 | locus YDR195W, strain ref2 0.977 | locus YDR297W, strain sur2, stronger effect = lower value 0.995 | locus YDR318W, strain mcm21, stronger effect = lower value 0.99 | locus YDR334W, strain swr1, stronger effect = lower value 1.01 | locus YDR335W, strain msn5, stronger effect = lower value 1 | locus YDR388W, stronger effect = lower value 0.997 | locus YDR392W, strain spt3, stronger effect = lower value 0.988 | locus YDR502C, strain sam2, stronger effect = lower value 1.03 | locus YEL003W, strain gim4, stronger effect = lower value 1.01 | locus YEL037C, strain rad23, stronger effect = lower value 1.01 | locus YEL061C, strain CIN8 (second series), stronger effect = lower value 1.02 | locus YER015W, strain faa2, stronger effect = lower value 1 | locus YER016W, strain bim1, stronger effect = lower value 0.989 | locus YER110C, stronger effect = lower value 0.973 | locus YER111C, strain swi4, stronger effect = lower value 0.995 | locus YER155C, strain BEM2 (second series), stronger effect = lower value 0.998 | locus YER155C, strain BEM2, stronger effect = lower value 1.01 | locus YER167W, strain BCK2, stronger effect = lower value 0.985 | locus YFR010W, strain ubp6, stronger effect = lower value 1 | locus YGL078C, strain dbp3, stronger effect = lower value 0.977 | locus YGL086W, strain mad1, stronger effect = lower value 1 | locus YGL167C, strain pmr1, stronger effect = lower value 0.977 | locus YGL173C, strain kem1, stronger effect = lower value 0.991 | locus YGL227W, strain vid30, stronger effect = lower value 1.03 | locus YGL240W, strain doc1, stronger effect = lower value 0.964 | locus YGL248W, strain PDE1, stronger effect = lower value 0.99 | locus YGL253W, strain hxk2, stronger effect = lower value 1.01 | locus YGR135W, strain pre9, stronger effect = lower value 1.04 | locus YGR252W, strain gcn5, stronger effect = lower value 1.01 | locus YHR013C, strain ard1, stronger effect = lower value 0.989 | locus YHR027C, strain rpn1, stronger effect = lower value 1.01 | locus YHR030C, strain SLT2, stronger effect = lower value 0.961 | locus YHR079C, strain IRE1 (second series), stronger effect = lower value 0.988 | locus YHR079C, strain IRE1, stronger effect = lower value 0.959 | locus YHR094C, strain hxt1, stronger effect = lower value 0.983 | locus YHR129C, strain ARP1, stronger effect = lower value 0.993 | locus YHR142W, strain chs7, stronger effect = lower value 1.02 | locus YHR200W, strain rpn10, stronger effect = lower value 0.987 | locus YIL066C, strain RNR3, stronger effect = lower value 0.978 | locus YIL073C, strain SPO22, stronger effect = lower value 0.97 | locus YIL125W, strain kgd1, stronger effect = lower value 0.991 | locus YIR030C, strain dcg1, stronger effect = lower value 0.986 | locus YJL092W, strain hpr5, stronger effect = lower value 1.01 | locus YJL095W, strain BCK1 (second series), stronger effect = lower value 0.997 | locus YJL095W, strain BCK1, stronger effect = lower value 1.06 and 0.972 | locus YJL115W, strain asf1, stronger effect = lower value 0.982 | locus YJL129C, strain trk1, stronger effect = lower value 1.02 | locus YJL134W, strain LCB3, stronger effect = lower value 0.977 | locus YJL154C, strain vps35, stronger effect = lower value 0.996 | locus YJL164C, strain tpk1, stronger effect = lower value 0.995 | locus YJL166W, strain qcr8, stronger effect = lower value 0.979 | locus YJL168C, strain set2, stronger effect = lower value 0.991 | locus YJL187C, strain SWE1 (second series), stronger effect = lower value 1.01 | locus YJL187C, strain SWE1, stronger effect = lower value 1 | locus YJR043C, strain POL32, stronger effect = lower value 0.941 | locus YJR066W, strain TOR1, stronger effect = lower value 0.961 | locus YJR075W, strain HOC1, stronger effect = lower value 0.993 | locus YKL009W, strain mrt4, stronger effect = lower value 0.971 | locus YKL068W, stronger effect = lower value 0.995 | locus YKL085W, strain MDH1 (second series), stronger effect = lower value 0.995 | locus YKL085W, strain MDH1, stronger effect = lower value 0.995 | locus YKL160W, strain elf1, stronger effect = lower value 1.01 | locus YKR001C, strain vps1, stronger effect = lower value 0.985 | locus YKR026C, strain gcn3, stronger effect = lower value 0.998 | locus YKR091W, strain srl3, stronger effect = lower value 0.997 | locus YLL001W, strain dnm1, stronger effect = lower value 1.01 | locus YLL026W, stronger effect = lower value 0.995 | locus YLL041C, strain sdh2, stronger effect = lower value 0.986 | locus YLR027C, strain aat2, stronger effect = lower value 1.01 | locus YLR039C, strain RIC1, stronger effect = lower value 0.955 | locus YLR058C, strain SHM2, stronger effect = lower value 0.97 | locus YLR102C, strain apc9, stronger effect = lower value 0.979 | locus YLR113W, strain HOG1, stronger effect = lower value 0.929 | locus YLR221C, strain rsa3, stronger effect = lower value 0.99 | locus YLR258W, strain gsy2, stronger effect = lower value 1.01 | locus YLR262C, strain YPT6 (second series), stronger effect = lower value 0.993 | locus YLR262C, strain YPT6, stronger effect = lower value 0.967 | locus YLR268W, strain sec22, stronger effect = lower value 0.972 | locus YLR320W, strain mms22, stronger effect = lower value 0.979 | locus YLR342W, strain FKS1, stronger effect = lower value 0.981 | locus YLR357W, strain rsc2, stronger effect = lower value 0.923 | locus YLR370C, strain arc18, stronger effect = lower value 0.997 | locus YLR371W, strain rom2, stronger effect = lower value 0.981 | locus YLR384C, strain iki3, stronger effect = lower value 0.995 | locus YLR418C, strain cdc73, stronger effect = lower value 1.04 | locus YML016C, strain PPZ1, stronger effect = lower value 0.96 | locus YML032C, strain rad52, stronger effect = lower value 0.996 | locus YML120C, strain ndi1, stronger effect = lower value 0.995 | locus YML124C, strain tub3, stronger effect = lower value 0.995 | locus YMR058W, strain fet3, stronger effect = lower value 0.987 | locus YMR078C, strain ctf18, stronger effect = lower value 0.983 | locus YMR125W, strain sto1, stronger effect = lower value 0.996 | locus YMR129W, stronger effect = lower value 1.01 | locus YMR205C, strain PFK2, stronger effect = lower value 0.992 | locus YMR223W, strain ubp8, stronger effect = lower value 1.01 | locus YMR231W, strain pep5, stronger effect = lower value 0.994 | locus YMR307W, strain GAS1, stronger effect = lower value 1.03 | locus YNL067W, strain RPL9B, stronger effect = lower value 0.999 | locus YNL071W, strain lat1, stronger effect = lower value 1 | locus YNL153C, strain GIM3, stronger effect = lower value 1.02 | locus YNL183C, strain NPR1, stronger effect = lower value 0.937 | locus YNL209W, strain ssb2, stronger effect = lower value 1.01 | locus YNL233W, strain BNI4, stronger effect = lower value 1.03 | locus YNL248C, strain rpa49, stronger effect = lower value 0.993 | locus YNL250W, strain rad50, stronger effect = lower value 0.991 | locus YNL271C, strain bni1, stronger effect = lower value 0.99 | locus YNL298W, strain CLA4, stronger effect = lower value 0.959 | locus YNL307C, strain MCK1, stronger effect = lower value 1 | locus YNL322C, strain KRE1 (second series), stronger effect = lower value 0.998 | locus YNL322C, strain KRE1, stronger effect = lower value 0.986 | locus YNR049C, strain mso1, stronger effect = lower value 0.982 | locus YNR052C, strain pop2, stronger effect = lower value 1.01 | locus YOL012C, strain htz1 1.1 | locus YOL147C, strain pex11, stronger effect = lower value 0.993 | locus YOR001W, strain rrp6, stronger effect = lower value 1 | locus YOR061W, strain CKA2, stronger effect = lower value 0.942 | locus YOR069W, strain VPS5, stronger effect = lower value 0.993 | locus YOR070C, strain gyp1, stronger effect = lower value 0.999 | locus YOR080W, strain dia2, stronger effect = lower value 0.99 | locus YOR083W, strain WHI5, stronger effect = lower value 0.991 | locus YOR106W, strain vam3, stronger effect = lower value 0.995 | locus YOR136W, strain idh2, stronger effect = lower value 1 | locus YOR144C, strain elg1, stronger effect = lower value 0.983 | locus YOR184W, strain ser1, stronger effect = lower value 0.951 | locus YOR231W, strain MKK1, stronger effect = lower value 0.983 | locus YOR265W, strain rbl2, stronger effect = lower value 0.991 | locus YOR270C, strain vph1, stronger effect = lower value 1.02 | locus YOR290C, strain snf2, stronger effect = lower value 1.02 | locus YOR316C, strain cot1, stronger effect = lower value 1 | locus YPL051W, strain arl3, stronger effect = lower value 1 | locus YPL078C, strain atp4, stronger effect = lower value 0.992 | locus YPL106C, strain sse1, stronger effect = lower value 0.951 | locus YPL240C, strain hsp82, stronger effect = lower value 0.998 | locus YPL241C, strain CIN2, stronger effect = lower value 0.991 | locus YPL256C, strain CLN2, stronger effect = lower value 0.989 | locus YPR119W, strain clb2, stronger effect = lower value 1 | locus YPR141C, strain kar3, stronger effect = lower value 0.987 | locus YPR163C, strain tif3, stronger effect = lower value 0.984 | locus YPR167C, strain met16, stronger effect = lower value 1 | strain wtn01, stronger effect = lower value 0.96
